Compound activity as filed in PubChem.
Only some compounds are listed: those with a hit (about 10% of all), similar ones and a draw of the others.
Pf growth 48h = inhibits P. falciparum growth in the first generation, 48 h; Potency, µM (series often up to 28.7 µM), actives largely listed as inhibitors; 310,000 compounds, 5.9% hits; P. falciparum luciferase growth in erythrocytes, 48 h; active = well fitted inhibition curve with a large enough effect; inconclusive = small, poorly fitted or top-dose-only effect, or another doubt; inactive = no such curve, though single readings can be large or run the other way
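Erythrocytes infected with P. falciparum carrying an integrated firefly luciferase reporter (2% hematocrit, 0.1% parasitemia final) were exposed to compounds in RPMI 1640 with 0.5% Albumax at 37 C, 5% CO2. Growth inhibition was scored as reduced luminescence.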
NS1 inh = blocks influenza NS1 protein function | AID 2326 | Potency, µM (series often up to 46.1 µM) | 270,000 compounds, 0.4% hits; also: actives are rising curves; nearly all actives have a fitted effect of over 50% in size
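Recovery from NS1-induced slow growth read by OD600 in budding yeast switched to galactose assay medium (pH 6.0, -URA) at 1:100 dilution. Compound 23 nl per well; the matching strain lacking NS1 serves as control.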
SARS PLpro yeast = blocks SARS-CoV papain-like protease in a yeast assay. S. cerevisiae expressing SARS-CoV PLpro, growth rescue. Potency, µM (titrated, usually from 32.9 µM), usual class: activators. 330,000 compounds, 0.19% hits; also: nearly all actives have a fitted effect of over 55% in size
Pf growth 96h = P. falciparum growth inhibition at 96 hour, primary screen for plastid delayed-death inhibitors | P. falciparum luciferase reporter growth, 96 h | AID 504834 | 320,000 compounds, 6.9% hits | Potency, µM (titrated, usually from 28.7 µM), hits mostly inhibitors; active = well fitted inhibition curve with a large enough effect; inconclusive = small, poorly fitted or top-dose-only effect, or another doubt; inactive = no such curve, though single readings can be large or run the other way
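Readout is luminescence from an integrated firefly luciferase in P. falciparum. Red cells, 2% hematocrit and 0.05% parasitemia final, were cultured with compound through two parasite generations (96 hours) at 37 C, 5% CO2.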
Numbers stand for hits; – = inactive; ? = inconclusive; · = no result given; ! = a repeat was not active; [ ] = remark or other dose. Unless noted, calls follow the shape of the full dose curve.

SMILES	Pf growth 48h	NS1 inh	SARS PLpro yeast	Pf growth 96h
CN(C)CCCCOc1ccc(F)cc1	–	·	–	11.7µM
O=S(=O)(c1ccccc1)N1C2CCC1CC(O)(c1cccnc1)C2 (stereo not drawn)	–	–	–	2.3µM
Cc1ccc(CNc2cnn(C34CC5CC(CC(C5)C3)C4)c(=O)c2Cl)cc1	–	–	–	?
OC(COc1ccc(CNCCc2ccc(C(F)(F)F)cc2)cc1)CN1CCCCC1 (stereo not drawn)	2.1µM	–	–	–
Cc1ccc(N(CCC#N)C(=O)COC(=O)C2CCN(S(=O)(=O)c3ccc(C)c(C)c3)CC2)cc1	?	·	–	–
COc1ccccc1CCC(=O)Oc1ccc(C#N)cc1OC	–	–	–	?
COc1ccccc1C(CCNCc1ccc(N(C)C)cc1)c1ccc(OC(C)C)cc1 (stereo not drawn)	8.3µM	–	–	13µM
CCCC1NC(C(=O)O)Cc2c1[nH]c1ccccc21 (stereo not drawn)	–	–	–	?
O=C(Cc1cccs1)N1CCC(c2nc3c(nnn3Cc3ccccc3)c(=O)[nH]2)CC1	?	–	–	?
O=C1C=C(c2ccc3c(c2)OCO3)C[C@@H](c2ccc(Cl)cc2)C1	–	·	–	–
Cc1c(F)cccc1NS(=O)(=O)c1ccc2c(c1)NC(=O)CO2	?	·	–	–
CN(C)c1ccc(Nc2ncnc3ccc(Br)cc23)cc1	–	–	–	–
O=C(Nc1ccc(C2=NCCN2)cc1)c1ccc(C(=O)Nc2ccc(C3=NCCN3)cc2)c(Cl)c1	0.52µM	–	–	?
CCC(=O)N1CCN(c2ccccc2NC(=O)COc2cc(C)ccc2C(C)C)CC1	3.3µM	–	–	·
CSCC[C@H](NC(=O)N1CCn2c1nc1ccccc12)C(=O)NCC1CCCO1 (stereo partly drawn)	–	–	–	–
CCCCCCn1c(=O)[nH]c2nc3cc(N)ccc3nc2c1=O	–	–	–	?
Cc1ccc(S(=O)(=O)N2CCN(C(=O)C3CC3C)CC2)c(C)c1 (stereo not drawn)	?	·	–	–
O=C1CCCN1c1ccc(Br)cc1	–	–	–	·
COc1ccc2cc3cc(C(=O)N4CCN(c5ccccn5)CC4)oc3nc2c1	–	–	–	?
Cc1ccc(N2CCN(C3=NC(=O)/C(=C\c4cn[nH]c4-c4ccccc4)S3)CC2)cc1	5.86µM	–	–	?
S=C(Nc1ccc(Cc2ccncc2)cc1)Nc1cccc(Cl)c1	–	–	–	13µM
CCOC(=O)N1CCN(C(=O)C2CCN(S(=O)(=O)c3ccc(NC(C)=O)cc3)CC2)CC1	?	–	–	8.3µM
CC1CC(C)CN(CC(=O)NC(c2ccccc2)c2ccccc2)C1 (stereo not drawn)	12µM	–	–	–
O=C(NCc1cc(F)ccc1F)C1CCC(=O)N(C2CCCCCC2)C1 (stereo not drawn)	–	–	–	–
CCc1c(C)nc2cc(-c3cc(OC)cc(OC)c3)nn2c1N1CCN(CCN2CCOCC2)CC1	1.3µM	–	–	–
SMILES	Pf growth 48h	NS1 inh	SARS PLpro yeast	Pf growth 96h
Cc1ccccc1CN1CCNC(=O)C1CC(=O)NCCN1CCCCC1=O (stereo not drawn)	–	–	–	–
COc1ccc(C2CC(c3cccs3)=NN2C(=O)c2ccc(Br)o2)cc1 (stereo not drawn)	1.65µM	–	–	?
CN1C[C@@H]2C[C@H]1CN2c1cc2c(cc1F)c(=O)c(C(=O)O)cn2C1CC1	5.36µM	·	·	0.849µM
CCOc1ccc(N(C(=O)Cn2nnc3ccccc32)C(C(=O)NC(C)(C)CC)c2cccn2C)cc1 (stereo not drawn)	13µM	–	–	–
Cc1[nH]nc2c1C(c1ccc(F)cc1)C(C#N)=C(N)O2 (stereo not drawn)	–	–	–	?
CCOc1cc(/C=N/NC(=O)C(OC)c2ccccc2)ccc1O (stereo not drawn)	–	–	?	–
CCOc1ccc(NC(=O)C2CCN(S(=O)(=O)c3ccc4c(c3)NC(=O)C(C)S4)CC2)cc1 (stereo not drawn)	?	–	–	?
COc1ccc(OC)c(S(=O)(=O)N2CCC(C(=O)Nc3ccccc3)CC2)c1	–	–	–	?
COCCNC(=O)CN(C(=O)CCC(=O)Nc1ccccn1)c1ccc(C)c(C)c1	–	–	–	9.28µM
Cn1c(=O)c2sccc2n2c(CCCC(=O)N3CCN(c4ccccn4)CC3)nnc12	?	–	–	9.3µM
CCOc1ccc(NC(=O)CN(C)C(=O)CC2CCCC2)cc1OCC	?	·	–	13.1µM
CC1CN(S(=O)(=O)c2cccc(C(=O)OCC(=O)NCc3ccccc3)c2)CC(C)O1 (stereo not drawn)	?	·	–	?
CC(=O)c1ccc(N(CC(=O)NC2CCCC2)C(=O)CNC(=O)c2ccco2)cc1	–	–	–	–
CN(C)S(=O)(=O)c1cc(C(=O)NCCCn2ccc3ccccc32)ccc1Cl	·	–	–	4.1µM
CCOc1ccccc1NC(=S)N1CCC(NC(=O)C(C)(C)C)CC1	–	–	–	–
Clc1ccc(Cn2c(CN3CCCC3)nc3ccccc32)cc1	?	–	–	4.1µM!
Nc1cc(=O)[nH]c(SCC(=O)Nc2cc(Cl)cc(Cl)c2)n1	–	–	–	·
CC(=O)C(Cc1ccccc1)NC(=O)COC(=O)c1cccc(C)c1[N+](=O)[O-] (stereo not drawn)	·	·	–	·
Cc1cccc(C2=NC(C(F)(F)F)(C(F)(F)F)c3c(n(-c4ccc(F)cc4)c(=O)[nH]c3=O)N2)c1	13µM	–	–	12µM
O=[N+]([O-])c1ccccc1S(=O)(=O)N1CCSCC1	–	·	–	–
O=C(CN1C(=O)c2ccccc2C1=O)NCCc1c[nH]c2ccccc12	–	–	–	5.2µM
COc1c(N2CCN[C@H](C)C2)c(F)cc2c(=O)c(C(=O)O)cn(C3CC3)c12	?	–	–	?
O=C(NC1CCCCC1)c1cccc(S(=O)(=O)N2CCCCC2)c1	–	–	–	4.1µM
C[Si](C)(C)O[Si](C)(C)C	–	·	·	–
Cc1sc2ncnc(N3CCC(C(=O)Nc4ccccc4C(C)(C)C)CC3)c2c1C	12µM	·	–	?
SMILES	Pf growth 48h	NS1 inh	SARS PLpro yeast	Pf growth 96h
COc1cccc(CNC(=O)c2cccc(S(=O)(=O)N3CCN(C)CC3)c2)c1	–	–	–	–
COc1cc(-c2nc3ccccn3c2N)ccc1O	–	–	–	1.65µM
COc1ccc(N/C(=C(/C(Cl)=C(Cl)Cl)[N+](=O)[O-])n2nnc3ccccc32)cc1OC	·	–	–	15µM
Cc1ccc(NC(=O)CNC(=O)c2ccco2)c(Cl)c1	–	–	–	–
Cc1cccc(-c2sc(Nc3ccccc3)n[n+]2-c2ccc(F)cc2)c1	–	–	–	?
N=c1c2ccccc2nnn1-c1ccc(C(F)(F)F)cc1	0.29µM	·	–	?
Oc1ccc(/C=N/Nc2ccnc3cc(Cl)ccc23)cc1O	0.66µM	–	–	0.74µM
Cc1cc(=O)oc2c3c(cc(OCC(=O)NCc4ccncc4)c12)OC(C)(C)CC3	?	–	–	10µM
O=C(N1CCOCC1)N(Cc1cccs1)C1CCCC1	–	–	–	7.4µM
COc1cc(NS(=O)(=O)c2ccc(NC(=S)NC(=O)c3ccc(F)c(F)c3)cc2)nc(OC)n1	–	–	–	–
Cc1ccccc1C(N)c1ccncc1 (stereo not drawn)	–	–	–	5.9µM
c1ccc(-c2csc(NC3CCCCC3)n2)cc1	–	–	–	–
CCOC(=O)c1ccc(NC(=O)CN(c2ccc(C)cc2)S(=O)(=O)c2c(C)n[nH]c2C)cc1	13µM	–	–	–
CCOc1cccc(-c2nc3c(s2)CCc2onc(-c4cccc([N+](=O)[O-])c4)c2-3)c1	–	·	–	–
